High-throughput results: PubChem, several laboratories
MITF TRPM1 inh = MITF TRPM1 promoter inhibition in SK-MEL-5 cells; 0.83% of 330,000 active; AID 488899; SK-MEL-5 TRPM1 promoter luciferase, 24 h; inhibition, % at 12.5 µM;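 active = mean inhibition across replicates of 60% or more, whatever share of single replicates reaches that level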
HIF-2a block = blocks HIF-2a reporter activity; 0.72% of 360,000 active; inhibition, % at 18.8 µM; 786-0 RCC cells HIF-2a reporter, luciferase luminescence, overnight;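 active = inhibition of the luminescence signal of 40% or more relative to plate controls, in a single-dose primary screen at 18.75 µM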
Peg3 prom inh = inhibitors of Peg3 promoter | inhibition, % at 20 µM | 1.7% of 360,000 active | AID 588405 | HeLa PEG-Prom luciferase reporter, luminescence, overnight;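 active = inhibition of at least 50% at 20 µM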
Shn3 3UTR inh = inhibitors of Schnurri-3 3'UTR reporter in osteoblasts. Clone20 osteoblast Shn3 3'UTR firefly luciferase, 24 h. inhibition, % at 12.5 µM. 0.52% of 360,000 active. AID 588674;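 active = mean inhibition of at least 75% with every replicate also reaching 75%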;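 also: 0% = median of neutral control wells and 100% = pilot-screen positive control compound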
CF NFkB inh = cystic fibrosis NF-kB activation inhibition | 0.86% of 360,000 active | KKLEB NF-kB-GFP reporter, PAF-induced, GFP fluorescence overnight | inhibition, % at 5 µM;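 active = at least 50% inhibition at 5 µM, scaled per plate between neutral and stimulator controls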;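 also: PAF is a Pseudomonas aeruginosa culture filtrate used as stimulus; plate controls were PAF-stimulated DMSO wells for no effect and unstimulated DMSO wells for full effect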
KKLEB tox = reduces viability of KKLEB cystic fibrosis airway cells | KKLEB CF airway cells viability, ATPlite luminescence, overnight; stronger effect = lower value; cells stimulated with P. aeruginosa culture filtrate | activity change (cytotoxicity), % at 5 µM | 0.36% of 360,000 active;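 active = corrected activity change at or below -50% at 5 µM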
Mdm2 MdmX conf = confirmation of inhibitors of human Mdm2/MdmX interaction, set 2. SaOS-2 split-luciferase Mdm2/MdmX complementation, luminescence. AID 504601. inhibition, % at 8 µM. 99% of 740 active. shares compounds with HIF-2a block;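 active = mean inhibition of the luminescence signal across two replicates at or above 26 percent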
Target sequence (O15151 whole entry, looked up): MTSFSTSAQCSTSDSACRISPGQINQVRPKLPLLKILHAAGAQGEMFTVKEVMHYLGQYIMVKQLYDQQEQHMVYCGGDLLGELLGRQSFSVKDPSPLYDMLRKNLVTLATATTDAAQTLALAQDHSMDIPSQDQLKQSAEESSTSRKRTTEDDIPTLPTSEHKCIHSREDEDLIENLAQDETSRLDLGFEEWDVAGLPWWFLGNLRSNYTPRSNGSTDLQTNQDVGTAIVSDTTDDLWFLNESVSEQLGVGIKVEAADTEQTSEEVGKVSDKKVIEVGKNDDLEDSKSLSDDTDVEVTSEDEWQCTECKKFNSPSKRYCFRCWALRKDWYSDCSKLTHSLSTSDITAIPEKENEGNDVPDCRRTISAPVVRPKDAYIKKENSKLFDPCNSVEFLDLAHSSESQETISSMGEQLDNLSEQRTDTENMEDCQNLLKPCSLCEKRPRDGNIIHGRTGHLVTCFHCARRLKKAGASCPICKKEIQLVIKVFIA
Target sequence (Q00987 whole entry, looked up): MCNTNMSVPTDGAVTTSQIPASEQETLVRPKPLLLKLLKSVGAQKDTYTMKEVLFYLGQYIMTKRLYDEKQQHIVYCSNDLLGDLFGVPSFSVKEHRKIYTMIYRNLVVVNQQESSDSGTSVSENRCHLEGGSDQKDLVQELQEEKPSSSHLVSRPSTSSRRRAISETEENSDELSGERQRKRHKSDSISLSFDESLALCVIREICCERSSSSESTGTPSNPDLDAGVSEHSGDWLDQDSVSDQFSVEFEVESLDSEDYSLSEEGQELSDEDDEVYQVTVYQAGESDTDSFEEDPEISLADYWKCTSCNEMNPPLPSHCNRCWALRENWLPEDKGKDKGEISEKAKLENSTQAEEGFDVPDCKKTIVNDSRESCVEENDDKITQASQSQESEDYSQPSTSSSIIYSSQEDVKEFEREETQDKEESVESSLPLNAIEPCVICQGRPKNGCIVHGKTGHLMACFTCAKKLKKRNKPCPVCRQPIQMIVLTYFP
HIF-2a conf = confirmation of HIF-2a inhibitors | inhibition, % at 18.8 µM | shares compounds with HIF-2a block | 786-0 RCC cells, HIF-2a luciferase reporter luminescence, overnight | 56% of 1,800 active;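 active = mean inhibition across four replicates of at least 40 percent at the single tested concentration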
HIF-1a cs = counter-screen for HIF-2a inhibitors: HIF-1a inhibition in MiaPaCa-2 cells. MiaPaCa-2 HIF-1a luciferase reporter, desferoxamine, overnight. inhibition, % at 18.8 µM. AID 651589. 72% of 1,800 active. shares compounds with HIF-2a block;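 active = mean inhibition of the reporter signal across four replicates at the single tested dose of 50% or more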
Numbers without * were called inactive. An excerpt weighted towards active compounds, which were near 2.7% of everything screened.

What do the screens show for `c1ccc2c[n+](CCCCCCCCCC[n+]3ccc4ccccc4c3)ccc2c1`?
HIF-2a block: 9

How did Nc1cc(Cl)c2nonc2c1[N+](=O)[O-] do in these assays?
MITF TRPM1 inh: 93*; HIF-2a block: 94*; Peg3 prom inh: 107*; Shn3 3UTR inh: 95*; CF NFkB inh: 76*; KKLEB tox: -76*; HIF-2a conf: 97*; HIF-1a cs: 103*

Results for O=[N+]([O-])c1cccc(NP(=O)(Oc2ccccc2)Oc2ccccc2)c1 ?
MITF TRPM1 inh: 15; HIF-2a block: 42*; Peg3 prom inh: 43; Shn3 3UTR inh: 16; CF NFkB inh: -7; KKLEB tox: 4; HIF-2a conf: 43*; HIF-1a cs: 47

How did CCCCCCCSc1cc(OC)c(CCNC)cc1OC do in these assays?
MITF TRPM1 inh: 102*; HIF-2a block: 44*; Peg3 prom inh: 112*; Shn3 3UTR inh: 94*; CF NFkB inh: 29; KKLEB tox: -22; HIF-2a conf: 9; HIF-1a cs: 106*

How did O=C(Nc1cccc(OC(=O)N2CCCCC2)c1)N1CCCCC1 do in these assays?
MITF TRPM1 inh: 8; HIF-2a block: 14; Peg3 prom inh: 11; Shn3 3UTR inh: 9; CF NFkB inh: 20; KKLEB tox: 0

What do the screens show for `C[C@@H]1CN([C@@H](C)CO)C(=O)CCCn2cc(nn2)CO[C@H]1CN(C)C(=O)Oc1cccc2ccccc12`?
HIF-2a block: 11; Peg3 prom inh: -10; Shn3 3UTR inh: -5; CF NFkB inh: -21; KKLEB tox: 27

Results for CCOC(=O)[C@]12Cc3ccccc3[C@H]1N(C(C)C)C(=O)c1cc(OC)ccc12 ?
HIF-2a block: 21

How did CNC(C)Cc1ccccc1Sc1ccc(O)cc1 (configuration not stated) do in these assays?
MITF TRPM1 inh: -11; HIF-2a block: 50*; Peg3 prom inh: 9; Shn3 3UTR inh: 14; CF NFkB inh: -1; KKLEB tox: -2; HIF-2a conf: 0; HIF-1a cs: 49

How did CCOC(=O)[C@]12Cc3cc(C)ccc3[C@H]1N(C(C)C)C(=O)c1ccccc12 do in these assays?
HIF-2a block: 88*; HIF-2a conf: 93*; HIF-1a cs: 108*

How did CCCCn1nnnc1C(C1CC1)N1CCC(n2c(=O)[nH]c3ccccc32)CC1 (configuration not stated) do in these assays?
HIF-2a block: -10; Peg3 prom inh: 44; Shn3 3UTR inh: 2; CF NFkB inh: 7; KKLEB tox: -5

What do the screens show for `CCOC(=O)[C@]12Cc3ccccc3[C@H]1N(CCC(=O)OC)C(=O)c1ccccc12`?
HIF-2a block: 23

How did NC(=S)c1cn(C2OC(CO)C(O)C2O)c2ncnc(N)c12 (configuration not stated) do in these assays?
MITF TRPM1 inh: 82*; HIF-2a block: 52*; Peg3 prom inh: 107*; Shn3 3UTR inh: 97*; CF NFkB inh: 90*; KKLEB tox: -79*; HIF-2a conf: 32; HIF-1a cs: 105*

What do the screens show for `O=[N+]([O-])c1ccc(NC2CCCC2)c2ccncc12`?
MITF TRPM1 inh: -1; HIF-2a block: 21; Peg3 prom inh: 26; Shn3 3UTR inh: 21; CF NFkB inh: 28; KKLEB tox: -7

How did Cc1ccc(OC(=O)N(C)C[C@H]2OCc3cnnn3CCCC(=O)N([C@@H](C)CO)C[C@H]2C)cc1 do in these assays?
HIF-2a block: 3; Peg3 prom inh: 32; Shn3 3UTR inh: 17; CF NFkB inh: -13; KKLEB tox: -1

Results for COc1cc(/C=C(/C)[N+](=O)[O-])ccc1OCc1ccccc1Cl ?
MITF TRPM1 inh: 91*; HIF-2a block: 94*; Peg3 prom inh: 105*; Shn3 3UTR inh: 96*; CF NFkB inh: 85*; KKLEB tox: -66*; Mdm2 MdmX conf: 103*

How did COc1cc(/C=C/[N+](=O)[O-])ccc1O do in these assays?
MITF TRPM1 inh: 57; HIF-2a block: 70*; Peg3 prom inh: 18; Shn3 3UTR inh: 10; CF NFkB inh: -33; KKLEB tox: 1; HIF-2a conf: 52*; HIF-1a cs: 21

Results for c1ccc(C2(N3CCCCC3)CCCCC2)cc1 ?
MITF TRPM1 inh: -3; HIF-2a block: -3; Peg3 prom inh: 1; Shn3 3UTR inh: 7; CF NFkB inh: -13; KKLEB tox: 21

Results for C[C@@H]1O[C@@H](O[C@@H]2C=C3CC[C@@H]4C(CC[C@]5(C)[C@@H](c6ccc(=O)oc6)CC[C@]45O)[C@@]3(C)CC2)[C@H](O)[C@H](O)[C@H]1O (some centres not stated) ?
MITF TRPM1 inh: 83*; HIF-2a block: 86*; Peg3 prom inh: 107*; Shn3 3UTR inh: 3; CF NFkB inh: 89*; KKLEB tox: -76*; HIF-2a conf: 46*; HIF-1a cs: 105*

Results for CC(=O)Nc1ccc(OC(=O)N2CCCCC2)cc1 ?
MITF TRPM1 inh: 7; HIF-2a block: 85*; Peg3 prom inh: -3; Shn3 3UTR inh: 9; CF NFkB inh: 7; KKLEB tox: -2; HIF-2a conf: 95*; HIF-1a cs: 53*

How did c1ccc(P(c2ccccn2)c2ccccn2)cc1 do in these assays?
MITF TRPM1 inh: 4; HIF-2a block: 58*; Peg3 prom inh: 13; Shn3 3UTR inh: -22; CF NFkB inh: -7; KKLEB tox: 12; HIF-2a conf: 2; HIF-1a cs: -6

What do the screens show for `CCOC(=O)[C@]12Cc3cc(OC)ccc3[C@H]1N(C1CCCCC1)C(=O)c1cc(OC)ccc12`?
HIF-2a block: 88*; HIF-2a conf: 89*; HIF-1a cs: 105*

Results for CC(C)[C@H]1C(=O)O[C@H](C(C)C)C(=O)N(C)[C@@H](C(C)C)C(=O)O[C@H](C(C)C)C(=O)N(C)[C@@H](C(C)C)C(=O)O[C@H](C(C)C)C(=O)N1C ?
MITF TRPM1 inh: 78*; HIF-2a block: -63; Peg3 prom inh: 33; Shn3 3UTR inh: 90*; CF NFkB inh: 33; KKLEB tox: 1; Mdm2 MdmX conf: 94*
